Here are results for 56 compounds from PMC4336329 (PLoS ONE, 2015).

Out of some 310,000 compounds screened, about 14,000 (4.5%) showed an effect of 50% or more. Effects have a minus sign here. The list comes from a sample in which strong results are over-represented; it also holds similar structures and randomly drawn compounds.
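Note: peak tail current of the secondary pulse compared with the same well before compound.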

The target in this experiment is human ether-à-go-go-related gene (hERG) potassium channel (human, UniProt Q12809). In words: primary screen, population patch clamp on CHO cells stably expressing hERG; higher = less effect of the substance.
human ether-à-go-go-related gene (hERG) potassium channel, sequence (Q12809 whole entry, looked up): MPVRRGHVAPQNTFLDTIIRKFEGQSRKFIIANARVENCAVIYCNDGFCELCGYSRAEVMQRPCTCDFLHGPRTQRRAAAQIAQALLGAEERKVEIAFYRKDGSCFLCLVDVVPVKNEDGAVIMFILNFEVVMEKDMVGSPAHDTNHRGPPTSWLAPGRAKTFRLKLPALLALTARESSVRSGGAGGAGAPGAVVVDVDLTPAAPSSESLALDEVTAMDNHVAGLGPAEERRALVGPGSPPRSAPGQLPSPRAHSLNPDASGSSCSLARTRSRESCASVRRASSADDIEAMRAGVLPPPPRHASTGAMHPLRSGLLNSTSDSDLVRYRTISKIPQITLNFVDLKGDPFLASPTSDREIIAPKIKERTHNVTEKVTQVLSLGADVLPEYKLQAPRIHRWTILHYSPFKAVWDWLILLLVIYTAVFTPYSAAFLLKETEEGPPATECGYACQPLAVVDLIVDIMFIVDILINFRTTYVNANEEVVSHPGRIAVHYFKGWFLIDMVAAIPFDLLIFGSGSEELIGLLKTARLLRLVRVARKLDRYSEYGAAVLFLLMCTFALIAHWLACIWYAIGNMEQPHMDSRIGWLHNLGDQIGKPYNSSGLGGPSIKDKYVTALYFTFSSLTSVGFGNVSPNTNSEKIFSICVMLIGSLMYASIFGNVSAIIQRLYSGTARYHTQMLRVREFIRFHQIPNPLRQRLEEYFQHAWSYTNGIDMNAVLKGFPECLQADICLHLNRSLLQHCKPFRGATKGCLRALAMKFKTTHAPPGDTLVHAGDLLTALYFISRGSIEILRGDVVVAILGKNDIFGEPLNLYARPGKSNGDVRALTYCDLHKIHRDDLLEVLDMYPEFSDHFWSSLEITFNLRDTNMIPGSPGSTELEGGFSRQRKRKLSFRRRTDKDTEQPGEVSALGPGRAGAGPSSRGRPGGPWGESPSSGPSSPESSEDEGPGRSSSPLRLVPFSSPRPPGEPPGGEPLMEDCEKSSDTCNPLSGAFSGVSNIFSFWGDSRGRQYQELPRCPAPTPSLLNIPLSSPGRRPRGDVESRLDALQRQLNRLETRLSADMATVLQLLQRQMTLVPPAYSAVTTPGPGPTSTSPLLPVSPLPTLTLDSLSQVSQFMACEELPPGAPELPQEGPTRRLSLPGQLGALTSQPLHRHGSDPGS
Regarding `O=C(Nc1nnc(CSCc2ccccc2F)s1)c1cccc([N+](=O)[O-])c1`, the “hERG current change (%, negative = inhibition) at 10uM” value is on record as -0.45%.
Regarding `CCn1ncc(CN2CCN(Cc3cccc(OC)c3)C(CCO)C2)c1C` (centres unmarked), the “hERG current change (%, negative = inhibition) at 10uM” value is reported as 7.07%.
Next, `CCC1C(=O)N=C(SCC(=O)Nc2ccc(C)cc2)N(c2ccccc2)C1=O` (centres unmarked): 19.4%; `Cc1ccc(S(=O)(=O)N2CCCN(C(C)c3nc4ccccc4c(=O)[nH]3)CC2)cc1` (centres unmarked): -25.6%.
As to `Cc1ccc(S(=O)(=O)N2CCn3cccc3C2C)cc1` (centres unmarked), the “hERG current change (%, negative = inhibition) at 10uM” value is listed as -22.7%.
Next, `CCCNC(=O)c1ccc2c(c1)ncn2-c1ccccc1OC`: -60.3%.
`NC(=O)c1cc([N+](=O)[O-])ccc1NCc1ccc(N)cc1`: the “hERG current change (%, negative = inhibition) at 10uM” value came out at 10.5%.
For `C=CCn1c(SCC(=O)NC2CCCCC2)nnc1-c1ccc(OC)cc1`, the “hERG current change (%, negative = inhibition) at 10uM” value was -12%.
For `CC(=O)CCc1ccc(OCC(O)CNC2CCCc3ccccc32)cc1.O=C(O)C(=O)O` (centres unmarked) the value was -49%.
For `Cc1ccccc1N(C)C(=O)C1CCCN(c2ncnc3c2nc2n3CCCCC2)C1` (centres unmarked) the value was -7.96%; for `O=c1c2ccccc2nc(Cc2cccc([N+](=O)[O-])c2)n1-c1ccc(O)cc1`, -35.5%; for `CC1(C)Cc2c(cnn2-c2ccccc2)C(NC(=O)c2ccc[n+]([O-])c2)C1` (centres unmarked), 2.3%.
With `CN(C)S(=O)(=O)N1CCN(CC(O)COc2ccc3cc(Br)ccc3c2)CC1` (centres unmarked), the “hERG current change (%, negative = inhibition) at 10uM” value is listed as -25.6%.
Next, `CCOc1ccccc1-c1nc(-c2ccncc2)no1`: -15.8%; `CCn1c(CC(=O)Nc2ccccc2F)nnc1SCC(=O)Nc1nnc(C)s1`: -22.2%; `COc1ccc(Nc2nc(N3CCCCC3)nc3ccccc23)c(OC)c1`: -62.9%.
Next, `CCOC(=O)c1c2c3c(cccc3n(C)c1=O)C(=O)c1ccccc1-2`: -71.8%; `COC(=O)c1ccc(CN2CCC(CO)(Cc3ccccc3Cl)CC2)cc1`: -64.8%; `COc1ccc(CCNC(=O)C2CCN(C(=O)c3ccccc3)CC2)cc1`: 2.13%.
On to `CCCOc1ccc(/C=N/Nc2cc(N3CCOCC3)ncn2)c(O)c1`, for which the “hERG current change (%, negative = inhibition) at 10uM” value was 13.4%.
For `O=C(COC(=O)c1ccc(F)cc1F)Nc1ccc2[nH]c(=O)[nH]c2c1` the value was 10.3%; for `Cc1ccc(S(=O)(=O)NCCC(=O)OCC(=O)N(C)c2ccccc2)cc1`, 4.35%.
As for `O=C(NCCc1ccccc1)c1ccc(Cl)c([N+](=O)[O-])c1`, the “hERG current change (%, negative = inhibition) at 10uM” value is -27.2%.
Next, `CNC(=O)COC(=O)c1ccccc1Oc1ccccc1`: -5.63%.
For `O=C(OCC(=O)N1CCCC1=O)C1CCN(S(=O)(=O)c2c(Cl)cccc2Cl)CC1` the value was -36.1%; for `CCc1ccc(NC(=O)C/C(C)=N/NC(=O)COc2ccccc2C)cc1`, -53.2%.
Next, `O=C(CN1CCN(c2cccc(Cl)c2)CC1)NCc1ccccc1`: -15.5%; `COc1cccc(-n2nc(C(=O)O)c3ccccc3c2=O)c1`: 6.72%; `Nn1c(Nc2ccccc2)nc2ccccc2c1=O`: 14.2%.
Take `CN(C)CCCN(C(=O)c1ccco1)c1nc2c(F)cc(F)cc2s1.Cl`: the “hERG current change (%, negative = inhibition) at 10uM” value is on record as -72.2%.
With `CCC(=O)Oc1cccc(C(=O)Nc2cccc(NC(=O)c3ccco3)c2)c1`, the “hERG current change (%, negative = inhibition) at 10uM” value worked out at -1.06%.
Turning to `CC(=O)Nc1cc(C)nn1-c1nc(C)cc(C)n1`, the “hERG current change (%, negative = inhibition) at 10uM” value is 25.4%.
`Cc1ccc2c(c1)sc(=NC(=O)C1CC1)n2C`: the “hERG current change (%, negative = inhibition) at 10uM” value is -4.01%.
Next, `O=C(CCSCCc1ccccn1)Nc1c(F)c(F)c(F)c(F)c1F`: -23.3%; `CCOC(=O)c1c(CSC(=N)N)n(-c2ccccc2)c2cc(Br)c(OC(C)=O)cc12`: -77.9%.
Regarding `O=C(NNC(=S)Nc1ccc(Cl)cc1Cl)c1cccnc1`, the “hERG current change (%, negative = inhibition) at 10uM” value is 8.1%.
For `CCN(CC)C(=O)c1[nH]cnc1C(=O)Nc1ccon1` the value was 0.396%; for `Fc1ccc(NC(=S)NCCc2ccccc2)c(F)c1F`, -1.12%.
Next, `CC1CCN(C(=O)C(NS(=O)(=O)c2cccc3nsnc23)c2ccccc2)CC1` (centres unmarked): -69.5%.
For `O=C(CSC1CS(=O)(=O)c2cc([N+](=O)[O-])ccc21)NNC(=O)c1ccc(Cl)cc1` (centres unmarked) the value was -74%.
For `COc1cccc(OCC(O)CN2C(C)CCCC2C)c1.Cl` (centres unmarked), the “hERG current change (%, negative = inhibition) at 10uM” value is recorded as 10.8%.
Next, `O=c1c2ccccc2nc(SCc2nc3ccccc3s2)n1CCCO`: -4.88%.
With `COc1cccc(N2CCN(c3ccc(N4C(=O)CCC4=O)cc3[N+](=O)[O-])CC2)c1`, the “hERG current change (%, negative = inhibition) at 10uM” value is 13.7%.
Next, `Cn1cncc1COC(=O)c1ccc(Cl)cc1`: 5.21%; `CCc1nnc(NC(=O)CSc2nnc(-c3ccc(S(=O)(=O)N4CCCC4)cc3)n2CC)s1`: 8.86%; `c1coc(CNCCCN2CCOCC2)c1`: -0.128%.
Consider `O=c1[nH]c(N/N=C\c2ccc3c(c2)OCO3)nc2ccccc12`, for which the “hERG current change (%, negative = inhibition) at 10uM” value is on record as -70.7%.
Next, `Nc1ccc(C2(c3ccc(N)cc3)OC(=O)c3ccccc32)cc1`: -6.43%; `O=C(COC(=O)c1cccnc1Cl)Nc1ccc2c(c1)OCO2`: 2.28%; `Cc1ccc2nc(C)n(-c3ccc(F)cc3)c(=O)c2c1`: 21.3%.
Take `CCOC(=O)C1=C(C)N(C)C(=S)NC1c1ccc(Cl)cc1` (centres unmarked): the “hERG current change (%, negative = inhibition) at 10uM” value is given as -21.5%.
For `NC(=O)Cn1cnc(-c2ccccc2)c1` the value was 9.58%; for `CCOC(=O)CCCCC(=O)c1[nH]c(=O)[nH]c1C[n+]1ccccc1.[Cl-]`, 26.4%.
Next, `CS(=O)(=O)Nn1cnc2ccccc2c1=O`: 10.7%; `CCC(C)(C(=O)NC1CCCCC1)N(Cc1ccco1)C(=O)c1cnccn1` (centres unmarked): -11.3%.
With `CC1CC(C)CN(CCCNC(=O)Cn2ncn3cccc3c2=O)C1` (centres unmarked), the “hERG current change (%, negative = inhibition) at 10uM” value was found to be -3.29%.
